The structures appear in SMILES notation. The source made the active and inactive calls. Rule as the data show it: active = inhibition above about 50%; inactive = the rest.

Prolyl endopeptidase-like (Mus musculus), sequence (Q8C167 whole entry, looked up): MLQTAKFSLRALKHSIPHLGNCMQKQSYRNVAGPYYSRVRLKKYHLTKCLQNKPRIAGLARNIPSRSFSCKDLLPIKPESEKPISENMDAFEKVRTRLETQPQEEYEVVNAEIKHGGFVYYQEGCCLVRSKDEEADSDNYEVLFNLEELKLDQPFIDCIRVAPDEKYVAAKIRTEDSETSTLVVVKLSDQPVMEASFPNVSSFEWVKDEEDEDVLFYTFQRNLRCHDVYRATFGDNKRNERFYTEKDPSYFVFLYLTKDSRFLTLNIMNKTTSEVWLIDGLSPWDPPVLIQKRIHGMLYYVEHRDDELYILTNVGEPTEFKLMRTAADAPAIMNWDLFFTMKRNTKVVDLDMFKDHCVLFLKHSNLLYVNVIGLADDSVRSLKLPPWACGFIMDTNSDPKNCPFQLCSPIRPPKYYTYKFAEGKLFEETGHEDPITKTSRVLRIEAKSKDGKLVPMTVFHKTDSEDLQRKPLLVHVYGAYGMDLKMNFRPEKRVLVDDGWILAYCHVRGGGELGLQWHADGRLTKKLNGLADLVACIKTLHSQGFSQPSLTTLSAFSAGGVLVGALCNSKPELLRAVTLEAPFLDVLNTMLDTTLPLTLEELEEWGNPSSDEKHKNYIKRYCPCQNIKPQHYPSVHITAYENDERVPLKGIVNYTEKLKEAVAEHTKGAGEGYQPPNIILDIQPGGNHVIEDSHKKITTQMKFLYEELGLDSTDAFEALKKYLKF

This assay concerns the target Prolyl endopeptidase-like (Mus musculus) (UniProt Q8C167). The assay can be described thus: purified PREPL inhibitors, PREPL inhibitor project, biochemical, gel-based competitive ABPP, fluorescence, HTS hits (AID 624481). The conditions noted are these: at 20 µM, active compounds read high.
Take `Clc1ccc2nc(-c3ccccn3)c(Nc3ccc4c(c3)OCO4)n2c1`: the inhibition was -49% (inactive).

In the case of `c1ccc(N2CCN(c3nc(-c4ccccn4)nc4ccccc34)CC2)cc1`, the inhibition is -283% (inactive). Regarding `Cc1cc(C)c2nc(N3C(=O)C(O)=C(C(=O)c4ccco4)C3c3ccco3)sc2c1` (centres undefined), the inhibition is 45% (inactive). Take `O=C(C1=C[C@@H](c2ccccc2)C[C@@H](OCc2ccc(CO)cc2)O1)N1CCN(Cc2ccc3c(c2)OCO3)CC1`: the inhibition is -73% (inactive). For `CCC(=O)N1CCN(c2ccc(NC(=O)COc3cccc(C)c3C)cc2)CC1`, the inhibition is -49% (inactive). Consider `Cc1cc(/C=C2\SC(=Nc3ccc(F)cc3)NC2=O)c(C)n1-c1ccc(S(N)(=O)=O)cc1`, for which the inhibition was 28% (inactive). As for `CCOc1ccc(Nc2nc(NCC3CCCO3)c3ccccc3n2)cc1` (centres undefined), the inhibition is 12% (inactive). Consider `c1ccc2c(NCCc3c[nH]c4ccccc34)c3ccccc3nc2c1`, for which the inhibition is -49% (inactive). For `O=C1NC(Cc2c[nH]c3ccccc23)C(=O)N1Cc1ccc(CN2C(=O)NC(Cc3c[nH]c4ccccc34)C2=O)cc1` (centres undefined), the inhibition was 28% (inactive). Regarding `COc1ccc2cc1Oc1ccc(cc1)C[C@H]1c3cc(c(OC)cc3CCN1C)Oc1c(OC)c(OC)cc3c1[C@H](C2)N(C)CC3`, the inhibition was -30% (inactive). Then `Clc1cccc(-c2ccc(C3Nc4cccc5cccc(c45)N3)o2)c1`, with 100% (active).

With `O=C(Nc1ccc2c(c1)OCCO2)c1cccc2nc3ccccc3nc12`, the inhibition is -12% (inactive). The result for `COc1ccc(NC(=O)N2CCN(c3ccc([N+](=O)[O-])cc3)CC2)cc1OC` reads -40% (inactive). The result for `CN(C)c1ccc(C(CN)c2c[nH]c3ccccc23)cc1` (centres undefined) reads -86% (inactive).

As usually defined, the inhibition is the relative decrease from the control value, in per cent.

These data come from PubChem BioAssay AID624481 (The Scripps Research Institute Molecular Screening Center, 2012).
